Reference: PubChem BioAssay (Tox21)
Records with an inconclusive call do not appear. A number with no mark means an inactive call. The call rests on the fitted dose curve; in most records, active means well fitted cell-killing curve with a large enough effect in the repeat runs; inconclusive means weak or mixed curves, or effect the other way; inactive means flat fitted curve, though single readings scatter.

Assay: Human pregnane X receptor (PXR) small molecule agonists, qHTS cell viability counter screen (AID 1346977); further: nearly all actives have a fitted effect of over 50% in size
Conditions: PXR-Luc HepG2 viability, CellTiter-Fluor, 24 h; series mostly up to 92.4 µM; activity change, negative = cytotoxicity: at the top concentration
Source text: U.S. Tox21 Program National Center for Advancing Translational Sciences [NCATS] NIH Chemical Genomics Center [NCGC] U.S. Environmental Protection Agency [EPA] National Institutes of Environmental Health Sciences [NIEHS] National Toxicology Program [NTP] U.S. Food and Drug Administration [FDA] Tox21 Assay Overview: The human pregnane X receptor (hPXR) regulates the expression of several drug metabolizing enzymes and induction of these proteins is a major mechanism for developing drug resistance in cancer. One such key enzyme catalyzing the drug metabolism is cytochrome P450 3A4 (CYP3A4). Changes in CYP3A4 expression affect drug metabolism, thereby reducing the therapeutic efficacy and altering toxicological response to a drug and which finally causes adverse drug interaction. To screen Tox21 libraries for compounds that activate hPXR-mediated CYP3A4 gene expression, PXR-Luc HepG2 cells were used. Also cytotoxicity of the compounds was tested in parallel by measuring the cell viability using CellTiter-Fluor assay system in the same wells.
Tox21 Assay Protocol Summary: PXR-Luc HepG2 cells were dispensed at 2,000 per well in 5uL of assay medium containing 5% charcoal-stripped FBS into white solid bottom 1536-well plates (Corning Life Sciences, Corning, NY) using a Multidrop Combi (Thermo Scientific, Waltham, MA) dispenser. The assay plates were incubated at 37 C and 5% CO2 for 5hr, and then 23nL of compounds dissolved in DMSO and positive control were transferred using a Pintool station (Wako, San Diego, CA). The assay plates were incubated at 37C and 5% CO2 for 24hr. For cytotoxicity read, after 23hr incubation at 37C, 1uL CellTiter-Fluor reagent (Promega Corporation, Madison, WI) was added to each well of the assay plates using Flying Reagent Dispenser (FRD, Aurora Discovery, San Diego, CA). After 1hr incubation at 37C and 5% CO2, the fluorescence signal was quantified using a ViewLux plate reader (PerkinElmer, Shelton, CT).
On the % scale 0 is the no-effect control and ±100 the full control effect.

Compound	activity change, negative = cytotoxicity
BrCc1cccc(Oc2ccccc2)c1	20.2%
CCCCCOC(=O)CCC	-5.78%
O=C(O)C(=O)Cc1ccccc1	1.25%
CC(C)C[C@H](NC(=O)CNC(=O)[C@H](Cc1ccc(O)cc1)NC(=O)[C@H](CO)NC(=O)[C@H](Cc1c[nH]c2ccccc12)NC(=O)[C@H](Cc1cnc[nH]1)NC(=O)[C@@H]1CCC(=O)N1)C(=O)N[C@@H](CCCN=C(N)N)C(=O)N1CCC[C@H]1C(=O)NCC(N)=O (stereo in doubt)	15.7% [at 42.5 µM]
c1ccc2c(c1)ccc1c3ccccc3ccc21	-2.9% [at 42.5 µM]
C=C(C)C(=O)OCCN(CC)CC	8.37%
CCC(C)(CCC(C)C)C(=O)O (stereo not given)	-0.53%
O=C(O)c1cc(Br)c(O)c(Br)c1	0.681%
CCNC(=O)C1CC(C)CCC1C(C)C (stereo not given)	-0.608%
CCCN1C[C@H](CSC)C[C@@H]2c3cccc4[nH]cc(c34)C[C@H]21	-20% [at 42.5 µM]
Cc1[nH]cnc1-c1ccc(Cl)cc1	9.63% [at 42.5 µM]
COc1ccc2nc(SCc3ncc(C)c(OC)c3C)[nH]c2c1	6.18% [at 42.5 µM]
CO[C@@H]1[C@@H](OC(N)=O)[C@@H](O)[C@H](Oc2ccc3c(O)c(NC(=O)c4ccc(O)c(CC=C(C)C)c4)c(=O)oc3c2C)OC1(C)C	-1.04% [at 42.5 µM]
CCCCCCCC/C=C\CCCCCCCC(=O)OCCCC	1.78% [at 19 µM]
Nc1ncnc(Nc2ccccc2)n1	16.7% [at 42.5 µM]
O=C1c2ccccc2C(=O)N1CCl	9.18%
CCOCCOCCOCC	-3.36%
CN1CCN(CC(=O)N2c3ccccc3C(=O)Nc3cccnc32)CC1	5.67% [at 8.39 µM]
CCO[Si](CCCS)(OCC)OCC	0.204%
COc1ccc(S(=O)(=O)N2c3ccc(Cl)cc3[C@@](O)(c3ccccc3Cl)[C@H]2C(=O)N2CCC[C@@H]2C(N)=O)cc1OC	6.82% [at 42.5 µM]

Compound	activity change, negative = cytotoxicity
O=C(NCC(O)CO)c1c(I)c(C(=O)NCC(O)CO)c(I)c(N(CCO)C(=O)CO)c1I (stereo not given)	3.82% [at 42.5 µM]
Cc1cc2cc3c(C)cc(=O)oc3c(C)c2o1	-0.614% [at 42.5 µM]
CC(CO)c1ccccc1 (stereo not given)	5.62%
Cc1ccc(C=O)cc1C	-4.03%
Brc1ccc(-c2ccccc2)cc1	-3.86%
O=C(O)Cc1ccc(Cl)cc1Cl	-0.212%
Cc1cc(NC(=O)C2=C(O)c3ccccc3S(=O)(=O)N2C)no1	0.775% [at 42.5 µM]
CC1COc2ccccc2N1 (stereo not given)	0.942%
O=C(NCCN1CCOCC1)c1ccc(Cl)cc1	5.72% [at 42.5 µM]
CCCCCCCCOS(=O)(=O)O	14.3%
COC(=O)C1CC(=O)C(C(=O)OC)CC1=O (stereo not given)	1.52% [at 8.39 µM]
NC(CO)C(=O)NNCc1ccc(O)c(O)c1O (stereo not given)	-7.9% [at 42.5 µM]
O=C(/N=N/C(=O)OCc1ccccc1)OCc1ccccc1	7.69%
COc1cc(N)ccc1C	-7.46%
Cc1cccc(OCC(O)CNC(C)(C)C)c1C (stereo not given)	-14.8% [at 42.5 µM]
CCN1CCc2nc(N)oc2CC1	10% [at 42.5 µM]
CC(C)(C)OC(=O)c1ccc(O)cc1	-6.05%
O=C1CCCC(=O)O1	0.503%
CCCCCCOc1ccccc1C(N)=O	-27.4% [at 42.5 µM]
CC(C)NCC(O)COc1cccc2[nH]ccc12 (stereo not given)	0.161% [at 42.5 µM]
